# Measurements reported in ChEMBL document CHEMBL4513216, “Probing the Open Global Health Chemical Diversity Library for Multistage-Active Starting Points for Next-Generation Antimalarials” (ACS Infect Dis, 2020).
# The campaign covered roughly 68,000 compounds. About 2,700 (4%) showed an effect of 50% or more. For the sample, strong results were picked, then their nearest neighbours and some compounds at random.
# Tested on: Plasmodium berghei
# Assay: Screen against P. berghei liver stage (PbLuc), transformed with Luciferase, at 2uM
# Format: functional, HepG2
# Details: tested at 2 uM
row,SMILES,INHIBITION
1,Cc1n[nH]c(C2CN(Cc3nnc(C4CC4)n3C)CCO2)n1 (configuration not stated),-82.49%
2,CCCSc1ccccc1NC(=O)N1CCC(N2CCSCC2)CC1,27.05%
3,O=S1(=O)CCN2C(=N1)Oc1ccc(Cl)cc12,22.96%
4,CCc1nc(C2CCCN2C(=O)c2ccc(N(C)C)nn2)no1 (configuration not stated),5.91%
5,CCn1cnnc1CNC(=O)N1CCN(c2ccccc2OC)CC1,33.61%
6,COc1ccc(-c2cc3nn(CC(=O)NC(C)C)c(=O)n3c(C)n2)cc1,22.96%
7,Cc1nn(C)cc1C(=O)N1CCC(CSc2ccccc2)C1 (configuration not stated),3.22%
8,OCC(O)CN1CCc2onc(-c3ccc(C(F)(F)F)cc3)c2C1 (configuration not stated),-83.25%
9,Cn1cc(C(=O)NC2CCCC2)c(-c2cccnc2)n1,-18.81%
10,CC(C)c1ncncc1C(=O)N1CCCN(Cc2ccccc2)CC1,56.02%
11,Cc1cc(C(=O)N2CCCC(c3noc(C)n3)C2)[nH]n1 (configuration not stated),45.75%
12,Cc1cnn(CC2CCCN2Cc2ncc(-c3ccc(F)cc3)o2)c1 (configuration not stated),10.52%
13,CN1CCCN(C(=O)c2cc(CN(C)CCc3ccccc3)on2)CC1,5.28%
14,Cc1cc(C)nc(N2Cc3cnn(Cc4ccc(F)cc4)c3C2)n1,-51.41%
15,CC(Cc1cccs1)NC(=O)CCn1cccn1 (configuration not stated),0.66%
16,COC(=O)C(NC(=O)Nc1ccc(C(C)=O)cc1)C(C)C (configuration not stated),-7.05%
17,CN1CCN(C2COC3(CCN(c4ccc(C#N)cc4)CC3)C2)CC1 (configuration not stated),54.5%
18,CCc1ccc(O)c(C(=O)N2CCN(CC(=O)N(CC)CC)CC2)c1,-19.78%
19,CN1CCOC(CNCc2ccc(OCc3ccccn3)cc2)C1 (configuration not stated),-12.27%
20,CNC(=O)C1CCN(c2ncnc3c2CCN(C(=O)C2CC2)C3)C1 (configuration not stated),16.53%
21,c1cc(CN2CC[C@H]3O[C@@H](COCC4CCOCC4)CC[C@H]32)ccn1,-5.17%
22,CC(=O)N1CCC(c2nccnc2-c2ccc(F)cc2)CC1,33.77%

row,SMILES,INHIBITION
1,CC(NC(=O)CCn1cccn1)c1ccc2c(c1)OCCO2 (configuration not stated),-17.31%
2,CCCc1n[nH]c(C2CN(C(=O)CCn3ccccc3=O)CCO2)n1 (configuration not stated),60.09%
3,CCOCCN1C[C@H](C(=O)Nc2cccnc2)[C@@H]2CCO[C@@H]2C1,8.18%
4,CN(CCN1CCCCCC1)C(=O)c1c(O)cccc1O,-46.57%
5,CCCn1c(C)c(CC(=O)NCCOC)c2c1CC(C)(C)CC2=O,18.91%
6,CC(OCC(F)(F)F)C(=O)NCCN(C)C (configuration not stated),-6.73%
7,Cc1ccc2cc(CN(C)Cc3nccs3)c(=O)[nH]c2c1,-0.38%
8,O=C(COCC1CC1)Nc1ncccc1O,25.23%
9,CCN(C)C(=O)c1cc(-c2cn(C(C)C)cn2)n2ccccc12,73.98%
10,CCN1CCc2c(cccc2NC(=O)CN(C)C2CCSC2)C1 (configuration not stated),49.21%
11,O=C(COCCOc1ccccc1)NC1CCN(c2ccccn2)CC1,21.79%
12,CS(=O)(=O)Cc1noc(CN2CCc3c(Cl)cccc3C2)n1,-6.67%
13,CC(C(=O)NCc1ccnc(N2CCN(C)CC2)c1)n1cccn1 (configuration not stated),53.12%
14,COCCN1C[C@H]2CN(C(=O)NCc3ccccc3)CCN2C1=O,14.21%
15,CC(C)(C)CCN1CCN(Cn2nccc2-c2cccnc2)CC1,-15.83%
16,O=C(O)[C@@H]1CN(C(=O)c2ccc3[nH]nnc3c2)C[C@H]1c1ccccc1,39.57%
17,CCS(=O)(=O)c1ccccc1C(=O)NCc1ccnc(N(C)C)c1,56.67%
18,Cc1cc(CN(C)C(=O)NCc2ccco2)no1,66.88%
19,O=C(O)c1ccccc1-n1cnc(CN2CCCc3ccccc32)c1,37.36%
20,CSCCCN1CCCC1c1noc(C)n1 (configuration not stated),-8.84%
21,CC(=O)c1ccc(-c2cnn(CC(=O)Nc3ccnn3C)c2)nc1,59.56%
22,CC(C(=O)NCc1ccnc(N2CCOCC2)c1)n1cccn1 (configuration not stated),-7.02%

row,SMILES,INHIBITION
1,Cc1n[nH]c(C)c1CCN(C)C(=O)C(c1cccnc1)N1CCOCC1 (configuration not stated),51.31%
2,CCn1cc(C(=O)N(C)Cc2c(F)cccc2Cl)cn1,53.13%
3,O=C(NCC1CC1)C1CCC2(CCN(C(=O)c3ccncc3)CC2)O1 (configuration not stated),52.36%
4,Cc1cnn(CC2CCCN2C(=O)c2ccc3[nH]c(=O)[nH]c3c2)c1 (configuration not stated),-73.25%
5,CCN(CCS(=O)(=O)CC)CC1CCCO1 (configuration not stated),1.03%
6,N#CCc1cccc(C(=O)N2CCN(CC(O)c3ccccc3)CC2)c1 (configuration not stated),29.42%
7,COC1COC2(CCN(c3ccc(C#N)cc3)CC2)C1 (configuration not stated),-13.61%
8,Cn1ccc(C(=O)Nc2cccc(-c3ccc4c(c3)CCO4)n2)cc1=O,-17.18%
9,Cc1cc(C2CCCN(S(=O)(=O)N(C)C)C2)ccn1 (configuration not stated),-5.34%
10,CSc1nc2ncc3c(=O)n(C)ccc3n2n1,19.49%
11,CC(C)CCN1CCNC(=O)C1CC(=O)NCCc1cc(O)ncn1 (configuration not stated),17.99%
12,c1cnc(N2CCCC3(CCN(CC4CCC4)C3)C2)nc1 (configuration not stated),-20.98%
13,Cc1ncsc1CN(Cc1ccccc1)Cc1ncc[nH]1,-43.51%
14,Cn1cnc(S(=O)(=O)Nc2cc(C(N)=O)ccc2Cl)c1,-53.5%
15,Cc1ccc(Nc2nccc(C3CCCN(CC(=O)N(C)C)C3)n2)nc1 (configuration not stated),-28.81%
16,CN(CCc1ccccc1)Cc1cc(C(=O)N2CCN(C)C(=O)C2)no1,-64.43%
17,O=C1CCCC2=C1C(c1ccccc1Cl)C1C(=O)NN=C1N2 (configuration not stated),31.66%
18,O=C(c1cnc(COc2ccccc2)nc1O)N1CCC(F)(F)CC1,10.91%
19,O=C(CN1CCNC1=O)NCc1ccc2sccc2c1,-18.57%
20,CN1CCC2(CC1)CN(C(=O)c1cccc3cccnc13)CCN2C,9.11%
21,CC(C)NC(=O)C1CN(C(=O)N2CCCC2)CC12CCOCC2 (configuration not stated),17.51%
22,NCCCn1nc(C(F)(F)F)c2c1CCC2,58.18%

row,SMILES,INHIBITION
1,CCN1CCCC(c2c(-c3ccccc3)ncn2Cc2cccnc2)C1 (configuration not stated),-17.04%
2,CCN(C(=O)CCn1cccn1)C1CC1,72.05%
3,CN(Cc1cc(C(C)(C)C)n[nH]1)Cc1c[nH]nc1-c1ccc(F)cc1,50.31%
4,Cc1nc(CN(C)CC2CCCN(CCc3ccc(Cl)cc3)C2)no1 (configuration not stated),-7.76%
5,COCc1cnc2n1CCN(C1CCCC1)C2C (configuration not stated),0.42%
6,CC(C)c1ncncc1C(=O)N1CCCN(Cc2cccs2)CC1,8.37%
7,CC(C)C1CN(c2cccc(C#N)n2)CCCN1Cc1ccc(F)cc1 (configuration not stated),8.26%
8,Cc1ccc(C(=O)N2CCC3(CCN3c3ncccn3)C2)cn1 (configuration not stated),-55.08%
9,COCCN1CCOCC12CCN(C(=O)c1ccncc1)CC2,-41.59%
10,COc1cc(N2CCC3(CC2)CCN(c2cccnc2)C3=O)ncn1,2.72%
11,CN1CCC(c2nnc3ccc(C(=O)N4CCCCC4)cn23)C1 (configuration not stated),23.43%
12,CC(C)(C)c1nc(NS(=O)(=O)c2ccc(F)cc2)no1,-56.23%
13,Cn1ncc2c1CN(Cc1ccccc1F)CC2COCC1CC1 (configuration not stated),21.42%
14,NCC1CCN(C2CCN(c3ccc(-c4ccco4)cc3)CC2)C1 (configuration not stated),74.44%
15,CCc1n[nH]c(C2CN(Cc3nnc(C4CC4)n3C)CCO2)n1 (configuration not stated),51.32%
16,COCC(=O)N1CCC(C(=O)Nc2ccc(C(C)=O)cc2)CC1,10.64%
17,O=C(Cc1cnc(-c2c(Cl)cccc2Cl)s1)N1CCC2(CC1)OCCO2,-6.29%
18,CC(C)Nc1cccc(CNC(=O)N2CCCC2)c1,-24.87%
19,Cc1cccc(NC(=O)C2CSCN2C(=O)c2cnccn2)c1C (configuration not stated),-1.85%
20,CCC(=O)CNC(=O)CCn1nc2ccccn2c1=O,-12.95%
21,COc1c(C2CCCN2Cc2nc(C3CC3)no2)c(C)nn1C (configuration not stated),-13.46%
22,CCN1CCc2c(CNC(=O)c3nccn3C)cncc2C1,10.71%

row,SMILES,INHIBITION
1,COc1ccc(CN2CCC=C(C(C)NC(C)=O)C2)cc1 (configuration not stated),60.13%
2,Cc1ncccc1OC1(C(=O)NCCc2ccccn2)CCNCC1,17.94%
3,CN1CCN(C(=O)c2cn(Cc3ccccc3)c3ncccc23)CC1,46.61%
4,O=C(c1ccoc1)N(Cc1ccncc1)C1CC1,-37.38%
5,COCc1cnc2n1CCN(C(=O)c1ccc3ccccc3n1)C2C (configuration not stated),53.08%
6,CC(C)(Oc1ccc(F)cc1)C(=O)NCc1ccco1,58.14%
7,CC(C)Nc1cc(-c2c[nH]nc2C2CCN(C(=O)C3CCC3)C2)ccn1 (configuration not stated),16.43%
8,Cc1cn(CC(=O)NC2CCN(C(=O)C3CC3)CC2)c2ccccc12,41.44%
9,Cc1nc(-c2ccccc2)cc2nn(CC(N)=O)c(=O)n12,20.88%
10,CCC(O)CN1CCN(C(=O)c2ccc(Cn3cccc3)cc2)CC1 (configuration not stated),-25.46%
11,O=C(NCc1cncc2c1CCN(CC1CCOC1)C2)c1ccno1 (configuration not stated),69.13%
12,CC1CCC(NS(=O)(=O)CC(=O)Nc2ccc(N3CCCC3)cn2)CC1 (configuration not stated),-3.25%
13,CC(C)Nc1cccc(CNC(=O)N2CCC(N3CC=CC3)C2)c1 (configuration not stated),58.34%
14,COc1cccc(C(=O)N2CCN(CC(O)c3ccccc3)CC2)c1 (configuration not stated),55.25%
15,CCn1c(C)nnc1CN(C)C1CCN(Cc2c(C)noc2C)C1 (configuration not stated),4.72%
16,CSCC(=O)N1CCCC(CCC(=O)N(C)CCc2ccccn2)C1 (configuration not stated),28.62%
17,O=C(Cc1ccc(F)cc1)NCCNS(=O)(=O)C1CCCC1,-36.61%
18,O=C(C1CC(=O)N(c2ccccc2)C1)N1CCC2(CC1)OCCO2 (configuration not stated),28.17%
19,O=C(CCCN1CCOC1=O)Nc1cnn(-c2ccccc2Cl)c1,-16.28%
